# An excerpt weighted towards active compounds, which were near 6.6% of everything screened.
# KB-V1 cytotox: qHTS assay for MDR1-selective chemotherapeutics: Primary screen using the drug-selected MDR subline cells KB-V1; KB-V1 MDR cells viability, CellTiter-Glo, 72 h; Potency, µM (highest dose often 46.1 µM), actives largely listed as cytotoxic; actives 3.4% (n = 400,000); also: nearly all actives have a fitted effect of over 60% in size
#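 qHTS viability screen in drug-selected KB-V1 MDR cells: 72 h compound treatment at 37 degrees C, ATP luminescence end point.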
# TGFb SMAD3 inh: qHTS for Inhibitors of TGF-b; HepG2 CAGA-GFP TGF-b/SMAD3 reporter, GFP fluorescence, 18 h; TGF-beta stimulated, 500 pg/mL final; Potency, µM (top dose mostly 46.1 µM), usual class: inhibitors; actives 1.2% (n = 410,000); AID 588855, 2011; also: nearly all actives have a fitted effect of over 65% in size
#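 Using HEPG2 CAGA-GFP reporter cells at 1000 cells/well, we pinned test compounds, stimulated with recombinant TGF-beta (500 pg/mL final) and measured total well GFP after 18 h.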
# HT1080NT lethal: qHTS for induction of synthetic lethality in tumor cells producing 2HG: qHTS for the HT-1080-NT fibrosarcoma cell line; HT-1080-NT fibrosarcoma viability, CellTiter-Glo ATP luminescence, 48 h; actives 1.6% (n = 360,000); AID 686970, 2013; Potency, µM (doses to about 46.1 µM), actives largely listed as cytotoxic;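 also: NT is the 2HG producing partner of a matched IDH1 knockdown line; nearly all actives have a fitted effect of over 55% in size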
#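 Viability by CellTiter-Glo luminescence after 48 h compound exposure at 37C of HT-1080-NT cells (750/well, RPMI, 5% FBS). % activity scaled between DMSO wells and medium-only wells, then curve-fitted and categorized by curve class.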
# HT1080 IDH1KD tx: qHTS for induction of synthetic lethality in tumor cells producing 2HG: qHTS for the HT-1080-IDH1KD cell line; HT-1080 IDH1 knockdown viability, ATP luminescence, 48 h; Potency, µM (series often up to 46.1 µM), actives largely listed as cytotoxic; actives 2% (n = 360,000); AID 686971, 2013
#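 HT-1080-IDH1KD cells (IDH1 knocked down), 750/well in RPMI with 5% FBS, treated with compound 48 h at 37 degrees C. Viability by CellTiter-Glo luminescence, normalised to DMSO and no-cell wells; concentration-response curves classed.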
# KB-3-1 tox: qHTS assay for MDR1-selective chemotherapeutics: Primary screen using the parental adenocarcinoma cell KB-3-1; KB-3-1 viability, CellTiter-Glo ATP luminescence, 72 h; AID 1347075, 2019; actives 1.4% (n = 400,000); Potency, µM (titrated, usually from 46.1 µM), actives largely listed as cytotoxic; also: nearly all actives have a fitted effect of over 60% in size
#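 Here the drug-naive KB-3-1 line serves as comparator for MDR sub-line selectivity; cells received compound titrations, 72 h at 37 °C, then CellTiter-Glo readout.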
# HepG2 tox: qHTS for Inhibitors of TGF-b: Cytotox Counterscreen. actives 0.76% (n = 410,000). AID 588856, 2011. Potency, µM (highest dose often 46.1 µM), most hits filed as cytotoxic. HepG2 CAGA-GFP viability, ATP luminescence, 18 h
#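 CellTiter-Glo luminescence gave cytotoxicity after 18 hours at 37 degrees C. The cells were HepG2 CAGA-GFP in 1% FBS DMEM, stimulated with 500 pg/mL TGF-beta after compound addition. %Activity was normalised to no-cell wells (complete cell-killing) and DMSO (no toxicity), and curves were fitted and classified.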
# Hits are given with their value; . = inactive; ? = inconclusive; / = no result shown; ! = not confirmed by another sample. Calls follow the shape of the dose curve; as a rule, active = well fitted curve in the direction sought with a large enough effect; inconclusive = small, poorly fitted or top-dose-only effect, or another doubt; inactive = no such curve, though single readings can be large; an effect the other way counts as inactive or inconclusive.
SMILES,KB-V1 cytotox,TGFb SMAD3 inh,HT1080NT lethal,HT1080 IDH1KD tx,KB-3-1 tox,HepG2 tox
CCCC(=O)Nc1cccc(NC(=O)CN2CCN(c3ccccc3OC)CC2)c1,2.6µM,.,.,.,.,.
Cc1cc(Sc2nc(N)ncc2[N+](=O)[O-])ncn1,.,10µM,5.8µM,6.5µM,16µM,.
CCOC(=O)N1CCC(NC(=O)c2cc3sccc3n2CC)CC1,23µM,.,.,.,.,.
CCc1ccccc1NC(=O)C(=O)NCC(c1cccnc1)N1CCc2ccccc21 (configuration not stated),.,?,/,/,.,.
O=c1c2[nH]c3ccccc3c2ncn1C1CCCCC1,.,.,.,.,.,.
O=C(CSc1nnc(-c2n[nH]c3ccccc23)n1-c1ccccc1)Nc1cccc(Cl)c1,7.3µM,?,.,.,.,.
O=C(COC(=O)c1cccc(OC(F)F)c1)Nc1cccc(S(=O)(=O)N2CCCC2)c1,.,.,.,.,.,.
C/C(=N\NC(=O)c1ccccc1F)c1ccc2c(c1)Nc1ccccc1S2,.,?,.,?,?,.
COc1cccc(N2CCN(C(=O)c3ccc4c(Cl)c5c(nc4c3)CCCC5)CC2)c1,.,11µM,/,/,.,.
CCOC(=O)C(C)Sc1cc(CS(=O)(=O)c2ccccc2)nc(-c2ccccc2)n1 (configuration not stated),21µM,?,.,.,.,.
COc1ccc(-c2csc(NC(=O)C3CC(=O)N(c4ccc5c(c4)OCCO5)C3)n2)cc1 (configuration not stated),21µM,.,.,?,.,.
Cc1ccc(Cl)cc1N1CCN(CC(=O)Nc2ccc(CN3CCCCC3)cc2)CC1,?,.,21µM,23µM,?,.
C=CCn1c(SCc2ccccc2C#N)nnc1-c1cc(Br)ccc1O,3.7µM,.,.,?,?,.
CCN(CC)C(=O)[C@H]1CC(CC(=O)NCCN2CCOCC2)C(=O)N2CCc3c([nH]c4ccc(OC)cc34)[C@]12C (some centres not stated),.,.,.,.,.,.
Clc1ccc(Cn2c(-c3cccnc3Cl)nc3ccccc32)cc1,.,.,.,.,.,.
OC1(c2ccc(Br)cc2)CCN(Cc2cccc(Br)c2)CC1,.,?,.,.,.,11µM
Cc1ccc(C)c(Nc2cc(C(=O)NC3CCCCC3)c3ccccc3n2)c1,.,.,/,/,.,.
CC(C)C[C@H](CO)N(Cc1ccccc1)S(=O)(=O)N(Cc1ccccc1)[C@@H](CO)CC(C)C,21µM!,?,?,?,?,.
Cc1occc1C(=O)Nc1ccc(OCc2ccccc2)cc1,16µM,.,?,?,.,.
O=C(Nc1ccc(OCc2ccccc2)cc1)c1cccs1,.,.,.,.,.,.
O=C(CCOc1ccccc1)N1CCN(S(=O)(=O)c2cccs2)CC1,.,.,.,.,.,.
COc1ccccc1CNC(=O)CCNS(=O)(=O)/C=C/c1ccc(C)cc1,.,.,.,.,.,.
CC(=O)Nc1cccc(-c2ccnc3c2CC(C(=O)NCc2ccc(F)c(F)c2)O3)c1 (configuration not stated),?,.,?,?,7.31µM,.

# Source: PubChem BioAssay
